According to the supplement of paper PMC4466140:

B1: unnamed (peptide)
chain: VPPPMQPPPIESSNL
B2: unnamed (peptide)
chain: MFLISPPASPPPEFD
B3: unnamed (peptide)
chain: APPLPPTAPPPPSLP

What follows are binders tested against CaNbp2 (assay: SPOT peptide array binding signal intensity (averaged, normalized) (arbitrary units (background-subtracted, floor 0; scale differs between SH3 domains)); higher = stronger binding of the SH3 domain to the peptide).
Outline: (§1)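 Peptides were synthetic 15-mers on cellulose membranes, with every cysteine replaced by serine. They were incubated overnight at 4°C with GST-SH3 domains from four yeast species at 10 μg/ml in TBS-based blocking buffer. Binding signal, the replicate-averaged normalized and background-subtracted spot intensity, is in arbitrary units that differ between domains.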

Binder | SPOT peptide array binding signal intensity
B1 | 172
B2 | 31
B3 | 7.5

The binders below were run against CaRvs167 in the same assay as above.
Outline: as §1

Binder | SPOT peptide array binding signal intensity
B1 | 12.5
B2 | 5.83
B3 | 0.167

Each binder was assayed against CaRvs167-3 in the same assay as above.
Outline: as §1

Binder | SPOT peptide array binding signal intensity
B1 | 1
B2 | 3.75
B3 | 2.5

These binders were tested against CaSho1 in the same assay as above.
Outline: as §1

Binder | SPOT peptide array binding signal intensity
B1 | 279
B2 | 19
B3 | 8

What follows are binders tested against CaSla1-D1-D2 in the same assay as above.
Outline: as §1

Binder | SPOT peptide array binding signal intensity
B1 | 168
B2 | ≤ 0
B3 | ≤ 0

These binders were tested against CaSla1-D3 in the same assay as above.
Outline: as §1

Binder | SPOT peptide array binding signal intensity
B1 | 249
B2 | 11.2
B3 | ≤ 0

Each binder was assayed against ScAbp1 in the same assay as above.
Outline: as §1

Binder | SPOT peptide array binding signal intensity
B1 | ≤ 0
B2 | 5.5
B3 | 0.5

What follows are binders tested against ScBbc1 in the same assay as above.
Outline: as §1

Binder | SPOT peptide array binding signal intensity
B1 | ≤ 0
B2 | ≤ 0
B3 | ≤ 0

Each binder was assayed against ScBem1-D1 in the same assay as above.
Outline: as §1

Binder | SPOT peptide array binding signal intensity
B1 | ≤ 0
B2 | ≤ 0
B3 | 0.5

These binders were tested against ScBzz1-D1 in the same assay as above.
Outline: as §1

Binder | SPOT peptide array binding signal intensity
B1 | ≤ 0
B2 | 7
B3 | ≤ 0

The binders below were run against ScBzz1-D2 in the same assay as above.
Outline: as §1

Binder | SPOT peptide array binding signal intensity
B1 | 2
B2 | 2
B3 | ≤ 0

The binders below were run against ScCyk3 in the same assay as above.
Outline: as §1

Binder | SPOT peptide array binding signal intensity
B1 | 5
B2 | 2
B3 | 2

Each binder was assayed against ScFus1 in the same assay as above.
Outline: as §1

Binder | SPOT peptide array binding signal intensity
B1 | 328
B2 | 7
B3 | ≤ 0

What follows are binders tested against ScHof1 in the same assay as above.
Outline: as §1

Binder | SPOT peptide array binding signal intensity
B1 | ≤ 0
B2 | ≤ 0
B3 | 212

The binders below were run against ScHse1 in the same assay as above.
Outline: as §1

Binder | SPOT peptide array binding signal intensity
B1 | 65
B2 | ≤ 0
B3 | ≤ 0

What follows are binders tested against ScLsb1 in the same assay as above.
Outline: as §1

Binder | SPOT peptide array binding signal intensity
B1 | 0.25
B2 | ≤ 0
B3 | ≤ 0

What follows are binders tested against ScLsb2 in the same assay as above.
Outline: as §1

Binder | SPOT peptide array binding signal intensity
B1 | ≤ 0
B2 | ≤ 0
B3 | ≤ 0

These binders were tested against ScLsb3 in the same assay as above.
Outline: as §1

Binder | SPOT peptide array binding signal intensity
B1 | ≤ 0
B2 | ≤ 0
B3 | ≤ 0

What follows are binders tested against ScLsb4 in the same assay as above.
Outline: as §1

Binder | SPOT peptide array binding signal intensity
B1 | 9
B2 | ≤ 0
B3 | 4

The binders below were run against ScMyo3 in the same assay as above.
Outline: as §1

Binder | SPOT peptide array binding signal intensity
B1 | 854
B2 | 735
B3 | 3490

Each binder was assayed against ScMyo5 in the same assay as above.
Outline: as §1

Binder | SPOT peptide array binding signal intensity
B1 | 502
B2 | 650
B3 | 3170

What follows are binders tested against ScNbp2 in the same assay as above.
Outline: as §1

Binder | SPOT peptide array binding signal intensity
B1 | 206
B2 | 20
B3 | 0.5

What follows are binders tested against ScPex13 in the same assay as above.
Outline: as §1

Binder | SPOT peptide array binding signal intensity
B1 | 12.2
B2 | ≤ 0
B3 | ≤ 0

Each binder was assayed against ScRvs167 in the same assay as above.
Outline: as §1

Binder | SPOT peptide array binding signal intensity
B1 | ≤ 0
B2 | ≤ 0
B3 | ≤ 0

What follows are binders tested against ScSho1 in the same assay as above.
Outline: as §1

Binder | SPOT peptide array binding signal intensity
B1 | 324
B2 | ≤ 0
B3 | ≤ 0

Each binder was assayed against ScSla1-D1-D2 in the same assay as above.
Outline: as §1

Binder | SPOT peptide array binding signal intensity
B1 | 75.5
B2 | ≤ 0
B3 | ≤ 0

What follows are binders tested against ScSla1-D3 in the same assay as above.
Outline: as §1

Binder | SPOT peptide array binding signal intensity
B1 | 122
B2 | 7.25
B3 | 0.5

These binders were tested against SpAbp1-D1 in the same assay as above.
Outline: as §1

Binder | SPOT peptide array binding signal intensity
B1 | ≤ 0
B2 | ≤ 0
B3 | ≤ 0

Each binder was assayed against SpBbc1 in the same assay as above.
Outline: as §1

Binder | SPOT peptide array binding signal intensity
B1 | ≤ 0
B2 | 0.5
B3 | 1

Each binder was assayed against SpBzz1-D1 in the same assay as above.
Outline: as §1

Binder | SPOT peptide array binding signal intensity
B1 | 28.5
B2 | 33.5
B3 | 525

Each binder was assayed against SpBzz1-D2 in the same assay as above.
Outline: as §1

Binder | SPOT peptide array binding signal intensity
B1 | ≤ 0
B2 | ≤ 0
B3 | ≤ 0

Each binder was assayed against SpCyk3 in the same assay as above.
Outline: as §1

Binder | SPOT peptide array binding signal intensity
B1 | 6
B2 | 4
B3 | 1

The binders below were run against SpHof1 in the same assay as above.
Outline: as §1

Binder | SPOT peptide array binding signal intensity
B1 | 4.5
B2 | 7.5
B3 | ≤ 0

Each binder was assayed against SpHof1-2 in the same assay as above.
Outline: as §1

Binder | SPOT peptide array binding signal intensity
B1 | 1.5
B2 | 8.25
B3 | 4

Each binder was assayed against SpHof1-3 in the same assay as above.
Outline: as §1

Binder | SPOT peptide array binding signal intensity
B1 | ≤ 0
B2 | ≤ 0
B3 | 0.5

What follows are binders tested against SpHse1 in the same assay as above.
Outline: as §1

Binder | SPOT peptide array binding signal intensity
B1 | 163
B2 | 103
B3 | 10.5

What follows are binders tested against SpLsb1 in the same assay as above.
Outline: as §1

Binder | SPOT peptide array binding signal intensity
B1 | ≤ 0
B2 | ≤ 0
B3 | ≤ 0

Each binder was assayed against SpLsb4 in the same assay as above.
Outline: as §1

Binder | SPOT peptide array binding signal intensity
B1 | 61.5
B2 | 49
B3 | ≤ 0

What follows are binders tested against SpMyo1 in the same assay as above.
Outline: as §1

Binder | SPOT peptide array binding signal intensity
B1 | 957
B2 | 1430
B3 | 2050

The binders below were run against SpNbp2 in the same assay as above.
Outline: as §1

Binder | SPOT peptide array binding signal intensity
B1 | 46
B2 | 9
B3 | 6.5

What follows are binders tested against SpPex13 in the same assay as above.
Outline: as §1

Binder | SPOT peptide array binding signal intensity
B1 | 5
B2 | 2.5
B3 | ≤ 0

These binders were tested against SpRvs167 in the same assay as above.
Outline: as §1

Binder | SPOT peptide array binding signal intensity
B1 | ≤ 0
B2 | ≤ 0
B3 | 24.3

The binders below were run against SpSla1-D1-D2 in the same assay as above.
Outline: as §1

Binder | SPOT peptide array binding signal intensity
B1 | ≤ 0
B2 | ≤ 0
B3 | ≤ 0

Each binder was assayed against SpSla1-D3 in the same assay as above.
Outline: as §1

Binder | SPOT peptide array binding signal intensity
B1 | 138
B2 | ≤ 0
B3 | ≤ 0

Each binder was assayed against AgAbp1 in the same assay as above.
Outline: as §1

Binder | SPOT peptide array binding signal intensity
B2 | ≤ 0
B3 | ≤ 0

These binders were tested against AgBbc1 in the same assay as above.
Outline: as §1

Binder | SPOT peptide array binding signal intensity
B2 | ≤ 0
B3 | ≤ 0

What follows are binders tested against AgBem1-D1 in the same assay as above.
Outline: as §1

Binder | SPOT peptide array binding signal intensity
B2 | 70
B3 | ≤ 0

The binders below were run against AgBzz1-D1 in the same assay as above.
Outline: as §1

Binder | SPOT peptide array binding signal intensity
B2 | ≤ 0
B3 | ≤ 0

The binders below were run against AgBzz1-D2 in the same assay as above.
Outline: as §1

Binder | SPOT peptide array binding signal intensity
B2 | ≤ 0
B3 | 3

These binders were tested against AgCyk3 in the same assay as above.
Outline: as §1

Binder | SPOT peptide array binding signal intensity
B2 | 1.5
B3 | ≤ 0

These binders were tested against AgFus1 in the same assay as above.
Outline: as §1

Binder | SPOT peptide array binding signal intensity
B2 | 4
B3 | ≤ 0

What follows are binders tested against AgHof1 in the same assay as above.
Outline: as §1

Binder | SPOT peptide array binding signal intensity
B2 | 4
B3 | 116

What follows are binders tested against AgHse1 in the same assay as above.
Outline: as §1

Binder | SPOT peptide array binding signal intensity
B2 | ≤ 0
B3 | 13

These binders were tested against AgLsb1 in the same assay as above.
Outline: as §1

Binder | SPOT peptide array binding signal intensity
B2 | ≤ 0
B3 | ≤ 0

What follows are binders tested against AgLsb4 in the same assay as above.
Outline: as §1

Binder | SPOT peptide array binding signal intensity
B2 | ≤ 0
B3 | 3

What follows are binders tested against AgMyo5 in the same assay as above.
Outline: as §1

Binder | SPOT peptide array binding signal intensity
B2 | 388
B3 | 2800

Each binder was assayed against AgNbp2 in the same assay as above.
Outline: as §1

Binder | SPOT peptide array binding signal intensity
B2 | 2
B3 | ≤ 0

Each binder was assayed against AgRvs167 in the same assay as above.
Outline: as §1

Binder | SPOT peptide array binding signal intensity
B2 | ≤ 0
B3 | ≤ 0

These binders were tested against AgSho1 in the same assay as above.
Outline: as §1

Binder | SPOT peptide array binding signal intensity
B2 | 1.5
B3 | ≤ 0

Each binder was assayed against AgSla1-D1-D2 in the same assay as above.
Outline: as §1

Binder | SPOT peptide array binding signal intensity
B2 | 3
B3 | 2

These binders were tested against AgSla1-D3 in the same assay as above.
Outline: as §1

Binder | SPOT peptide array binding signal intensity
B2 | 1
B3 | 0.5

What follows are binders tested against CaAbp1-D1 in the same assay as above.
Outline: as §1

Binder | SPOT peptide array binding signal intensity
B2 | ≤ 0
B3 | ≤ 0

These binders were tested against CaAbp1-D2 in the same assay as above.
Outline: as §1

Binder | SPOT peptide array binding signal intensity
B2 | ≤ 0
B3 | ≤ 0

What follows are binders tested against CaBbc1 in the same assay as above.
Outline: as §1

Binder | SPOT peptide array binding signal intensity
B2 | 6
B3 | ≤ 0

Each binder was assayed against CaBem1-D1 in the same assay as above.
Outline: as §1

Binder | SPOT peptide array binding signal intensity
B2 | ≤ 0
B3 | 1

What follows are binders tested against CaBzz1-D1 in the same assay as above.
Outline: as §1

Binder | SPOT peptide array binding signal intensity
B2 | ≤ 0
B3 | ≤ 0

The binders below were run against CaBzz1-D2 in the same assay as above.
Outline: as §1

Binder | SPOT peptide array binding signal intensity
B2 | ≤ 0
B3 | ≤ 0

The binders below were run against CaCyk3 in the same assay as above.
Outline: as §1

Binder | SPOT peptide array binding signal intensity
B2 | 2
B3 | ≤ 0

Each binder was assayed against CaFus1 in the same assay as above.
Outline: as §1

Binder | SPOT peptide array binding signal intensity
B2 | 342
B3 | ≤ 0

What follows are binders tested against CaHof1 in the same assay as above.
Outline: as §1

Binder | SPOT peptide array binding signal intensity
B2 | ≤ 0
B3 | ≤ 0

Each binder was assayed against CaHse1 in the same assay as above.
Outline: as §1

Binder | SPOT peptide array binding signal intensity
B2 | 8
B3 | ≤ 0

These binders were tested against CaLsb1 in the same assay as above.
Outline: as §1

Binder | SPOT peptide array binding signal intensity
B2 | ≤ 0
B3 | ≤ 0

Each binder was assayed against CaLsb4 in the same assay as above.
Outline: as §1

Binder | SPOT peptide array binding signal intensity
B2 | ≤ 0
B3 | ≤ 0

The binders below were run against CaMyo5 in the same assay as above.
Outline: as §1

Binder | SPOT peptide array binding signal intensity
B2 | 180
B3 | 2460
